# In PubChem BioAssay (NCATS):
# Inconclusive results are not listed. Values without a mark were called inactive. Calls come from the whole dose curve; as a rule, active = well fitted cell-killing curve with a large enough effect; inconclusive = small, poorly fitted or top-dose-only effect; inactive = flat fitted curve, though single readings scatter.
# Experiment: Cell Viability - LYMP2-013 (AID 970);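 note: cells exposed to compound for 24 h at 37 °C; 0% = DMSO only and full inhibition = tetraoctylammonium bromide control; nearly all actives have a fitted effect of over 55% in size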
# Conditions: LYMP2-013 lymphoblastoid cells viability; series mostly up to 92.2 µM; activity change, negative = cytotoxic: at the top concentration
# Source text: NIH Chemical Genomics Center [NCGC]
# NIH Molecular Libraries Screening Centers Network [MLSCN]
# National Institutes of Environmental Health Sciences [NIEHS]
# National Toxicology Program [NTP]
# We have developed a 1536-well cell-based assay for quantitative high throughput screening (qHTS) against a number of cell lines to determine in vitro cytotoxicity of small molecules. This particular assay uses a human lymphoblastoid cell line (LYMP2-013) purchased from Coriell Institute for Medical Research.
# NCGC Assay Protocol Summary:
# The CellTiter-Glo luminescent cell viability assay (Promega) is a homogeneous method to measure the number of viable cells in culture. The end point readout of this assay is based on quantitation of intracellular ATP, an indicator of metabolic activity, using the luciferase reaction. Luciferase catalyzes the oxidation of beetle Luciferin to oxyluciferin and light in the presence of ATP. The luminescent signal is proportional to amount of ATP present.
# Using the CellTiter-Glo luminescent cell viability assay, the amount of cellular ATP was measured in the lymphoblastoid cell line with complete culture medium following compound treatment for 24 hours. The assay was performed in opaque white Kalypsys 1536-well plates. In the screen, tetraoctylammonium bromide was used as positive control. Library compounds were measured for their ability to cause acute toxicity in the cell line, as reflected by a decrease in intracellular ATP levels, in a concentration-dependent manner. […] AC50 values were determined from concentration-response data modeled with the standard Hill equation.
# qHTS protocol for CellTiter Glo lymphoblastoid cellular assay
# [Step] [Parameter] [Value] [Description]
# 1. Reagent; 5 uL; 2500 lymphoblastoid cells/well
# 2. Time; 5 hr; 37 C incubation
# 4. Controls; 23 nL; Tetraoctylammonium bromide 6.4pM to 92 uM
# 5. Time; 24 hr; 37 C incubation
# 6. Reagent; 5 uL; CellTiter Glo reagent
# 7. Time; 30 min; Room Temperature
# 8. Detection; Luminescence; Viewlux plate reader
# Keywords: cell viability, cytotoxicity, lymphoblastoid cell line, luminescence, NTPHTS, NTPHTS_NCGC, NIEHS, DSSTox, MLSMR, MLSCN, NIH Roadmap, qHTS, NCGC
row,Compound,"activity change, negative = cytotoxic"
1,CC(C)(C)OCC1CO1 (stereo not given),-4.44%
2,CCOC(=O)C(C)C(C)=O (stereo not given),-4.17%
3,OC/C(Br)=C(\Br)CO,1.66%
4,Nc1ccccc1[N+](=O)[O-],-8.62%
5,CCCOCC(C)OCC(C)O (stereo not given),-0.929%
6,O=C1CCC(=O)O1,-3.88%
7,Nc1nc(-c2ccccc2)cs1,-13.4%
8,CC(=O)OCc1ccco1,-0.758%
9,O=Cc1ccccc1Cl,-4.83%
10,Cc1ccc(C)o1,-4.36%
11,CC(C)(c1cc(Br)c(OCC(Br)CBr)c(Br)c1)c1cc(Br)c(OCC(Br)CBr)c(Br)c1 (stereo not given),-14.9%
12,Cc1ccc2cccnc2c1,-6.3%
13,CCCC(Cl)CCCC(Cl)CCC(Cl)CCC(Cl)CCC(Cl)CCCC(Cl)CCC (stereo not given),-2.07%
14,OCCO,-2.6%
15,O=C1NC(=O)c2cc([N+](=O)[O-])ccc21,-2.91%
16,Cc1cc(C)c(N)cc1C,-8.84%
17,CC(=C/C=C/C(C)=C/C=C/C=C(C)/C=C/C=C(C)/C=C/C(=O)O)/C=C/C(=O)O,-5.4%
18,CSc1ccc(C=O)cc1,-0.202%
19,C=C(C)C(=O)OCCCCCC,-20.9%
20,O=C(O)CN(CC(=O)O)CC(=O)O,-3.24%

row,Compound,"activity change, negative = cytotoxic"
1,Nc1nc2ccccc2[nH]1,-14.7%
2,BrC(Br)C(Br)Br,-7.95%
3,Cc1cccc(C(=O)O)c1,-4.85%
4,O=C(O)c1ccc(C(=O)O)cc1,-4.34%
5,COc1ccc(N=[N+]([O-])c2ccc(OC)cc2)cc1,-13.9%
6,C=CCCCC,-1.57%
7,FB(F)F,-4.54%
8,CC(=O)OC(C)C,-7.6%
9,Cc1ccc2oc(=O)ccc2c1,-1.93%
10,Nc1cccc(C(F)(F)F)c1,-3.83%
11,c1ccc(Oc2ccccc2)cc1,-5.1%
12,OC1CCCC1,-2.84%
13,CCCCCCO,-10.5%
14,Nc1ccc([N+](=O)[O-])c(N)c1,-3.56%
15,CC(=O)Nc1cccc(N)c1,0.056%
16,CC(C)=C1CCC(C)CC1=O (stereo not given),-6.44%
17,[O-]/[N+](=N\O)c1ccccc1,-4.69%
18,S=C([S-])NCCNC(=S)[S-].[Zn+2],-7.44%
19,NC(=O)NC(N)=O,-3.31%
20,c1ccc(Nc2ccccc2)cc1,2.43%
